From PubChem BioAssay (NCATS)
Records with an inconclusive call do not appear. The source made the active and inactive calls. Calls follow the shape of the dose curve; as a rule, active = well fitted curve in the direction sought with a large enough effect; inconclusive = small, poorly fitted or top-dose-only effect, or another doubt; inactive = no such curve, though single readings can be large; an effect the other way counts as inactive or inconclusive.

Columns and labels:
CRL-7250 = normal cell line; experiment: Cytotoxic Profiling of Annotated Libraries Using Quantitative High-Throughput Screening (AID 1296008); settings: Five cell lines viability, CellTiter-Glo ATP luminescence, 48-72 h; max response: stronger effect = lower value; also: nearly all actives have a fitted effect of over 60% in size; also: potency is read from the fitted curve at half-maximal effect; as to max response: % is scaled to controls: 0 for no effect and ±100 for the full control effect
Method in brief: (§1)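 Cells exposed to compounds for 48 or 72 hr at 37 degrees Celsius. Viability read as ATP-coupled luminescence with CellTiter-Glo after 10 min at room temperature.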

HaCat [1] = experiment: as above; settings: Five cell lines viability, CellTiter-Glo ATP luminescence, 48-72 h; max response: stronger effect = lower value
Method in brief: as §1

NIH3T3 [2] = experiment: as above; settings: Five cell lines viability, CellTiter-Glo ATP luminescence, 48-72 h; max response: stronger effect = lower value
Method in brief: as §1

HACAT [3] = experiment: qHTS assay to identify novel small-molecules to repurpose for Merkel cell carcinoma treatment (AID 1296009); settings: MCC and control cell lines, CellTiter-Glo viability, 72 h; at 44.8 µM (top of the series) unless noted; also: nearly all actives have a fitted effect of over 60% in size
Method in brief: (§2)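 Cells were treated for 72 hr at 37 degree celsius with compounds in 8- or 11-point dose response. Viability was read by CellTiter-Glo luminescence, normalized to no-cell (cytotoxicity) and DMSO controls.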

C33A = experiment: Primary qHTS to identify gynecologic anti-cancer compounds using libraries of approved drugs and bioactive compounds (AID 1345084); settings: Gynecologic cancer cell panel viability, ATPlite luminescence, 48 h; series mostly up to 57.5 µM; also: nearly all actives have a fitted effect of over 55% in size; also: potency is read from the fitted curve at half-maximal effect; as to activity change, negative = cytotoxicity: % is scaled to controls: 0 for no effect and ±100 for the full control effect
Method in brief: (§3)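 Cells, 1,000 per well, plated 16 h, then exposed 48 h at 37 C to compounds. Viability by ATPlite luminescence after 15 min at room temperature.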

CAOV3 = experiment: as above; settings: Gynecologic cancer cell panel viability, ATPlite luminescence, 48 h; series mostly up to 57.5 µM
Method in brief: as §3

CASKI = experiment: as above; settings: Gynecologic cancer cell panel viability, ATPlite luminescence, 48 h; series mostly up to 57.5 µM
Method in brief: as §3

Es-2 = experiment: as above; settings: Gynecologic cancer cell panel viability, ATPlite luminescence, 48 h; series mostly up to 57.5 µM
Method in brief: as §3

HeLa = experiment: as above; settings: Gynecologic cancer cell panel viability, ATPlite luminescence, 48 h; series mostly up to 57.5 µM
Method in brief: as §3

Hek293T = experiment: as above; settings: Gynecologic cancer cell panel viability, ATPlite luminescence, 48 h, control line for the selectivity index; series mostly up to 57.5 µM
Method in brief: as §3

OV90 = experiment: as above; settings: Gynecologic cancer cell panel viability, ATPlite luminescence, 48 h; series mostly up to 57.5 µM
Method in brief: as §3

PA-1 = experiment: as above; settings: Gynecologic cancer cell panel viability, ATPlite luminescence, 48 h; series mostly up to 57.5 µM
Method in brief: as §3

SKOV3 = experiment: as above; settings: Gynecologic cancer cell panel viability, ATPlite luminescence, 48 h; series mostly up to 57.5 µM
Method in brief: as §3

NIH3T3 [4] = experiment: qHTS assay to identify novel small-molecules to repurpose for Merkel cell carcinoma treatment (AID 1296009); settings: MCC and control cell lines, CellTiter-Glo viability, 72 h; series mostly up to 44.8 µM; also: nearly all actives have a fitted effect of over 60% in size
Method in brief: as §2

JEG-3 = experiment: Primary qHTS to identify gynecologic anti-cancer compounds using libraries of approved drugs and bioactive compounds (AID 1345084); settings: Gynecologic cancer cell panel viability, ATPlite luminescence, 48 h; series mostly up to 57.5 µM; also: nearly all actives have a fitted effect of over 55% in size; also: potency is read from the fitted curve at half-maximal effect; as to activity change, negative = cytotoxicity: % is scaled to controls: 0 for no effect and ±100 for the full control effect
Method in brief: as §3

O=C(Nc1ccc(Cl)cc1)Nc1cccc(-c2cccc(N3CCCC3)n2)c1
inactive: max response (CRL-7250) -4.95% | outcome (HaCat [1]) | max response (NIH3T3 [2]) 1.43% | outcome (HACAT [3]) | Potency (C33A) | Potency (CAOV3) | Potency (CASKI) | Potency (Es-2) | Potency (HeLa) | Potency (Hek293T) | Potency (OV90) | Potency (PA-1) | Potency (SKOV3)

CN(C)C(CCOc1cccc2ccccc12)c1ccccc1 (configuration not stated)
inactive: max response (CRL-7250) -16.3% | outcome (HaCat [1]) | outcome (NIH3T3 [2]) | outcome (HACAT [3]) | Potency (NIH3T3 [4]) | Potency (C33A) | Potency (CAOV3) | Potency (CASKI) | Potency (Es-2) | Potency (HeLa) | Potency (Hek293T) | Potency (JEG-3) | Potency (PA-1)

Cc1cc(C(=O)Cn2cc(C#N)ccc2=O)c(C)n1Cc1ccccc1
inactive: max response (CRL-7250) -5.73% | outcome (HaCat [1]) | outcome (NIH3T3 [2]) | outcome (HACAT [3]) | Potency (NIH3T3 [4]) | Potency (C33A) | Potency (CAOV3) | Potency (CASKI) | Potency (Es-2) | Potency (HeLa) | Potency (JEG-3) | Potency (OV90) | Potency (PA-1) | Potency (SKOV3)

O=C(Nc1nc2ccc([N+](=O)[O-])cc2s1)C1CCCCC1
inactive: max response (CRL-7250) -7.28% | outcome (HaCat [1]) | max response (NIH3T3 [2]) -1.61% | outcome (HACAT [3]) | Potency (C33A) | Potency (CAOV3) | Potency (CASKI) | Potency (HeLa) | Potency (Hek293T) | Potency (JEG-3) | Potency (OV90) | Potency (PA-1)

O=C(COc1ccc2ccccc2c1Br)Nc1cccnc1
inactive: max response (CRL-7250) -18.6% | outcome (HaCat [1]) | max response (NIH3T3 [2]) -5.04% | outcome (HACAT [3]) | Potency (C33A) | Potency (CAOV3) | Potency (CASKI) | Potency (Es-2) | Potency (HeLa) | Potency (Hek293T) | Potency (JEG-3) | Potency (OV90) | Potency (PA-1) | Potency (SKOV3)

O=S(=O)(c1ccccc1)N(CC(F)(F)F)c1ccc(C(O)(C(F)(F)F)C(F)(F)F)cc1
inactive: outcome (CRL-7250) | outcome (HaCat [1]) | max response (NIH3T3 [2]) 0.0289% | outcome (HACAT [3]) | Potency (C33A) | Potency (CAOV3) | Potency (CASKI) | Potency (HeLa) | Potency (Hek293T) | Potency (JEG-3) | Potency (OV90) | Potency (PA-1) | Potency (SKOV3)

CCC(C)C(=O)O[C@H]1[C@H](O)[C@@]2(COC(C)=O)C(CC1(C)C)C1=CCC3[C@@]4(C)CC[C@H](O[C@@H]5O[C@H](C(=O)O)[C@@H](O)[C@H](O)[C@H]5O)[C@@](C)(CO)C4CC[C@@]3(C)[C@]1(C)C[C@@H]2O (some centres not stated)
inactive: max response (CRL-7250) 4.21% | outcome (HaCat [1]) | max response (NIH3T3 [2]) 2.07% | outcome (HACAT [3]) inactive [at 9.27 µM] | activity change, negative = cytotoxicity (C33A) -3% [at 11.6 µM] | activity change, negative = cytotoxicity (CAOV3) -4.8% [at 11.6 µM] | activity change, negative = cytotoxicity (CASKI) 10.3% [at 11.6 µM] | activity change, negative = cytotoxicity (Es-2) 5.26% [at 11.6 µM] | activity change, negative = cytotoxicity (HeLa) 8.08% [at 11.6 µM] | activity change, negative = cytotoxicity (Hek293T) 5.16% [at 11.6 µM] | activity change, negative = cytotoxicity (JEG-3) 9.72% [at 11.6 µM] | activity change, negative = cytotoxicity (OV90) 0.006% [at 11.6 µM] | activity change, negative = cytotoxicity (PA-1) 5.51% [at 11.6 µM]

CC(C)(O)C1CC(=O)C2(C)C(CCC3(C)C(c4ccoc4)OC(=O)C4OC432)C12CCC(=O)OC2 (configuration not stated)
inactive: max response (CRL-7250) -9.62% | outcome (HaCat [1]) | outcome (NIH3T3 [2]) | outcome (HACAT [3]) inactive [at 17.4 µM] | Potency (NIH3T3 [4]) | Potency (C33A) | Potency (CAOV3) | Potency (CASKI) | Potency (Es-2) | Potency (HeLa) | Potency (Hek293T) | Potency (OV90) | Potency (SKOV3)

O=C(NCc1nc2ccccc2c(=O)n1-c1ccc(F)cc1)Nc1ccc(Cl)c(C(F)(F)F)c1
inactive: outcome (CRL-7250) | outcome (HaCat [1]) | max response (NIH3T3 [2]) -1.1% | outcome (HACAT [3]) | Potency (C33A) | Potency (CAOV3) | Potency (CASKI) | Potency (Es-2) | Potency (HeLa) | Potency (Hek293T) | Potency (JEG-3) | Potency (OV90) | Potency (PA-1) | Potency (SKOV3)

COc1cc2c(cc1-c1c(C)noc1C)ncc1[nH]c(=O)n(C(C)c3ccccn3)c12 (configuration not stated)
inactive: outcome (HaCat [1]) | outcome (HACAT [3]) | Potency (C33A) | Potency (CASKI) | Potency (Hek293T) | Potency (JEG-3)
active: Potency (CRL-7250) 5.8 µM | Potency (NIH3T3 [2]) 7.31 µM | Potency (SKOV3) 12.6 µM

Cc1nc2cc(C(=O)NCc3ccccn3)nn2c(C)c1Cc1cccc(Cl)c1
inactive: outcome (CRL-7250) | outcome (HaCat [1]) | max response (NIH3T3 [2]) 3.03% | outcome (HACAT [3]) | Potency (C33A) | Potency (CAOV3) | Potency (CASKI) | Potency (Es-2) | Potency (HeLa) | Potency (Hek293T) | Potency (JEG-3) | Potency (PA-1)

N#Cc1ccc(N2N=C3c4ccc(C(=O)O)cc4CC[C@@H]3[C@@H]2C2CCCC2)cc1Cl
inactive: max response (CRL-7250) 1.36% | outcome (HaCat [1]) | max response (NIH3T3 [2]) -3.29% | outcome (HACAT [3]) | Potency (C33A) | Potency (CAOV3) | Potency (CASKI) | Potency (Es-2) | Potency (HeLa) | Potency (Hek293T) | Potency (JEG-3) | Potency (OV90) | Potency (PA-1) | Potency (SKOV3)

CC(C)C[C@@H](C(=O)N[C@@H](Cc1ccc(OCc2ccccc2)cc1)C(=O)NC(C)(C)C)N(C)Cc1ccc(C(C)(C)C)cc1
inactive: max response (CRL-7250) -7.62% | outcome (HaCat [1]) | max response (NIH3T3 [2]) -5.54% | outcome (HACAT [3]) | Potency (C33A) | Potency (CASKI) | Potency (Es-2) | Potency (HeLa) | Potency (Hek293T) | Potency (JEG-3) | Potency (OV90) | Potency (PA-1)

Cc1cc(C)cc(-c2cnc3cc(Cl)c(-c4cccc(O)c4)cc3c2OCCCN)c1
inactive: max response (CRL-7250) 3.3% | outcome (HaCat [1]) | max response (NIH3T3 [2]) -0.922% | outcome (HACAT [3]) | Potency (C33A) | Potency (CAOV3) | Potency (CASKI) | Potency (Es-2) | Potency (HeLa) | Potency (Hek293T) | Potency (JEG-3) | Potency (OV90) | Potency (PA-1) | Potency (SKOV3)

CC(C)=C[C@@H]1[C@H](CO[C@@H]2O[C@H](CO)[C@@H](O)[C@H](O)[C@H]2O)C1(C)C
inactive: outcome (CRL-7250) | outcome (HaCat [1]) | max response (NIH3T3 [2]) 4.21% | outcome (HACAT [3]) | Potency (C33A) | Potency (CAOV3) | Potency (CASKI) | Potency (Es-2) | Potency (HeLa) | Potency (Hek293T) | Potency (JEG-3) | Potency (OV90) | Potency (PA-1)

C=C(C)[C@@H]1CC[C@]2(C(=O)O)CC[C@]3(C(=O)O)[C@H](CCC4[C@@]5(C)CCC(=O)C(C)(C)C5CC[C@]43C)C12 (some centres not stated)
inactive: max response (CRL-7250) -13.3% | outcome (HaCat [1]) | max response (NIH3T3 [2]) -2.4% | outcome (HACAT [3]) inactive [at 17.4 µM] | Potency (C33A) | Potency (CASKI) | Potency (Es-2) | Potency (HeLa) | Potency (Hek293T) | Potency (JEG-3) | Potency (OV90) | Potency (PA-1)

COC(=O)CC(O)CC(O)/C=C/c1c(C)ccc2c1C(OC(C)=O)CC(C)C2 (configuration not stated)
inactive: outcome (HaCat [1]) | outcome (NIH3T3 [2]) | outcome (HACAT [3]) | Potency (NIH3T3 [4]) | Potency (C33A) | Potency (CAOV3) | Potency (CASKI) | Potency (Es-2) | Potency (Hek293T) | Potency (JEG-3) | Potency (SKOV3)
active: Potency (CRL-7250) 4.04 µM
